# esBAF inh = Bmi1 luciferase reporter increase in mESCs, primary screen, esBAF inhibitor project, mouse ES cells, Bmi1 luciferase knock-in, single point | 24 h; 100% = twice the neutral-well signal | reporter increase, % at 12.5 µM | hit rate 2% among 350,000 | AID 602393, 2012; in the data active = activation above about 40%; inconclusive = no clear call, values can overlap the other calls;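 also: 0% = median of the plate's neutral control wells and 100% = double that signal; a rise in the Bmi1 reporter signal indicates esBAF inhibition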
# SMARCA2 activ = SMARCA2 (BRM) function activators, primary screen, cell-based, luminescence, high throughput. MG213 cells, MMTV-luciferase reporter, dexamethasone, overnight. activation, % at 9.1 µM. hit rate 1% among 370,000; in the data active = activation above about 7.8%;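 also: 0% = vehicle wells and 100% = reference activator wells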
# Wnt act = Wnt/beta-catenin pathway activators, primary screen, cell-based, plate reader, single point; Wnt/beta-catenin reporter cell assay, activator; activation, % at 9.35 µM; hit rate 1.2% among 300,000; AID 743398, 2014; in the data active = activation above about 30%, passing the limit was not always enough; inconclusive = no clear call, values can overlap the other calls;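 also: 0% = neutral control wells and 100% = positive control wells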
# AF4-AF9 inh = inhibitors of AF4 peptide binding to AF9, primary screen, biochemical, AlphaScreen, biotin-AF4 peptide, FLAG-AF9, single point. Protein AF-9 (Homo sapiens), P42568. hit rate 0.47% among 350,000. inhibition, % at 10 µM;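 active = every replicate reaching a set inhibition limit, whatever the replicate mean, cut at about 25% in these data; inconclusive = mean inhibition reaches that limit but some replicates miss it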;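 also: 0% = plate neutral control median and 100% = total signal loss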
# Target sequence (P42568 whole entry, looked up): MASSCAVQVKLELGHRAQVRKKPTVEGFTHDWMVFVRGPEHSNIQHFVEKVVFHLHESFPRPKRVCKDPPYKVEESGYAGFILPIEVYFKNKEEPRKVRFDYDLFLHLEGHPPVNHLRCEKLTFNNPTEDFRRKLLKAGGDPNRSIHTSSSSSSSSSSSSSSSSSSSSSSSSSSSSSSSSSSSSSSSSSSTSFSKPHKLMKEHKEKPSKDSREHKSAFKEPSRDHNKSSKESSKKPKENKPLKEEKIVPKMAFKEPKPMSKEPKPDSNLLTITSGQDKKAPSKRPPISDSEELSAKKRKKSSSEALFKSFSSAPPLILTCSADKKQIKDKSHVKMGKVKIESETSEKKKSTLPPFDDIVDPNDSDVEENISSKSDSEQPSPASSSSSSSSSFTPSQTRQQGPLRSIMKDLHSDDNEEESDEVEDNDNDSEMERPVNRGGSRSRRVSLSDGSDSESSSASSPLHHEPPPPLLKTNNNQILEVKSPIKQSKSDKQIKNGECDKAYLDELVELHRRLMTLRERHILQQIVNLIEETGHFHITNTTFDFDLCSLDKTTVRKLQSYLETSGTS
# MITF act = activators of MITF-driven TRPM1 promoter reporter, primary screen, cell-based, SK-MEL-5, luciferase, single point; activation, % at 12.5 µM; hit rate 0.75% among 300,000; SK-MEL-5 TRPM1-promoter luciferase, 24 h; % of positive control, neutral wells = 0;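 active = mean activation of at least 80% with every replicate also reaching 80%; inconclusive = mean reaches 80% but some replicate falls short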;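 also: 0% = neutral control wells and 100% = parthenolide positive control wells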
# FGF22 binding = binders of human FGF22 protein, primary screen, FGF22 synaptogenesis inhibitor project, biophysical, thermal shift, single point; recombinant FGF22 thermal shift, SYPRO orange fluorescence; percent of sucrose octasulfate shift, DMSO zero; activity (Tm shift, normalised), % at 9.99 µM; hit rate 1.5% among 340,000;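 active = mean Tm shift, scaled 0 neutral to 100 positive control, at about 1.3% or above, every replicate too, limit read from the data; inconclusive = no clear call, values can overlap the other calls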
# * hit, by the source's call; ? = inconclusive; nt = no result shown. Shown are actives, neighbours in structure and some others; about 4.3% of the full set was active somewhere.
SMILES,esBAF inh,SMARCA2 activ,Wnt act,AF4-AF9 inh,MITF act,FGF22 binding
CCCc1nc2oc3c(NCCN(C)C)ncnc3c2c2c1CCCC2,-10.0,1.7,nt,nt,nt,nt
O=C(C[C@@H]1CC[C@H](NC(=O)c2ccccn2)[C@H](CO)O1)NCc1cc(F)cc(F)c1,0.9,nt,nt,-0.1,nt,-0.3
COc1cccc(-c2ccc([C@@H]3[C@H](CO)N(C(C)=O)C34CN(C(C)=O)C4)cc2)c1,nt,nt,nt,-1.5,nt,0.0
N#C[C@@H]1[C@H](c2ccccc2-c2cccc(F)c2)[C@@H](CO)N1C(=O)C1CC1,nt,nt,nt,1.4,nt,-0.8
O=C(N[C@@H]1CC[C@H](CCNS(=O)(=O)c2cccc(Cl)c2)O[C@@H]1CO)c1ccc(F)cc1,0.1,nt,nt,-1.2,nt,0.0
COc1cc(C)ccc1OCc1cc(C(=O)NCc2ccncc2)no1,51.7*,6.8,?,-0.6,74.8,0.0
COc1cccc(-c2c(-c3cc(OC)cc(OC)c3)n(C)c3ccc(-c4ccc(OC)nc4)cc23)c1,-4.7,1.6,-5.9,-0.6,15.5,43.8*
Cc1cccc2cc(COC(=O)COc3ccccc3)c(=O)[nH]c12,-0.2,0.4,nt,nt,-11.3,nt
Cc1cccc(C)c1-n1nnnc1-c1nc2ccccc2[nH]c1=O,nt,1.4,-3.0,-1.3,nt,0.0
O=S(=O)(c1ccc(Cl)cc1Cl)n1ccc2cccnc21,-5.3,-3.3,-4.5,-2.7,7.8,43.2*
CCCCCOC(=O)c1ccc(OC(=O)c2cncc(Br)c2)cc1,104.5*,1.5,nt,nt,?,nt
Cn1nc(-c2ccccc2)nc1-c1ccccc1,?,5.0,?,2.0,59.5,0.1
CC(=O)c1nn(-c2ccc(Cl)cc2)cc1C(=O)c1ccccc1,nt,-3.5,2.4,-2.1,nt,0.0
Cc1ccc(NC(=O)Nc2ncccc2C)cc1,nt,5.9,29.6,nt,28.6,nt
O=C1c2[nH]nc(-c3ccccc3)c2C(c2ccccc2)N1c1ccccc1 (stereo unspecified),nt,7.4,1.0,-0.2,nt,43.5*
O=C(CN(C(=O)c1csnn1)c1ccc(F)cc1)NCc1ccc2c(c1)OCO2,49.8*,0.2,2.1,1.8,nt,0.8
Cc1cc(-c2cccc([N+](=O)[O-])c2)nc2ccccc12,nt,1.5,3.7,6.0,-13.9,-0.1
COCCN(C(=O)CCC(=O)Nc1cc(C)on1)C(C(=O)NC(C)(C)C)c1ccccc1Cl (stereo unspecified),-0.7,7.8*,-0.8,-0.7,-4.2,40.8
CCOc1ccc(C=NNc2ccc(S(=O)(=O)Nc3ccccc3C(=O)O)cc2[N+](=O)[O-])cc1,-6.1,nt,37.2*,6.8,-8.0,0.2
Cn1c(SCC2CCC2)nnc1-c1ccco1,nt,2.5,nt,nt,nt,nt
CC(C)c1ccc2occ(-c3nn[nH]n3)c(=O)c2c1,nt,-1.1,16.9,-1.8,-6.7,44.4*
CCN(CC)Cc1oc(CO)cc(=O)c1O,-2.6,1.8,-1.3,-3.1,-4.2,43.1*
COC(=O)c1ccc(NC(=O)Nc2ccc(F)cc2)cc1,59.6*,1.9,nt,nt,64.4,nt
Cc1ccc(NCC(=O)N/N=C\C(Br)=C\c2ccccc2)cc1,54.6*,-1.4,4.0,8.5,-5.4,0.3
O=C(NC1CCCCN(Cc2cccc(Cl)c2)C1=O)c1c(F)cccc1F (stereo unspecified),nt,-1.8,nt,nt,nt,nt
SMILES,esBAF inh,SMARCA2 activ,Wnt act,AF4-AF9 inh,MITF act,FGF22 binding
CN(C[C@H]1N[C@@H](CO)[C@H]1c1ccc(-c2cccc(F)c2)cc1)C(=O)CC1CC1,0.1,nt,nt,-9.3,nt,-0.4
CCCC#Cc1ccc2c(c1)O[C@@H](CN(C)Cc1ccncc1)[C@@H](C)CN([C@@H](C)CO)S2(=O)=O,1.0,nt,nt,9.1,nt,-0.4
COc1ccc(N2C(=O)CC(Sc3nnc(-c4ccccc4F)n3C)C2=O)cc1 (stereo unspecified),nt,-1.0,1.3,-0.1,-2.4,43.5*
CC(NC(=O)COC(=O)c1ccccc1O)c1ccccc1 (stereo unspecified),-2.1,-3.3,-1.0,0.3,nt,-0.1
CCOC(=O)C1(Cc2cccc(OC)c2)CCCN(C(=O)c2cc(C)on2)C1 (stereo unspecified),48.4*,0.6,12.2,-6.0,31.3,0.1
CCCCn1cnc2c(oc3ccccc32)c1=O,?,2.2,9.3,-2.4,98.9*,0.0
COc1ccc(NC(=O)N(C)C[C@H]2Oc3ccc(N(C)C)cc3C(=O)N([C@H](C)CO)C[C@@H]2C)cc1,-1.7,nt,nt,-0.9,nt,0.3
COCC(=O)Nc1ccc2c(c1)[C@@H]1C[C@@H](CC(=O)NCc3ccc(OC)cc3)O[C@H](CO)[C@@H]1O2,-6.3,nt,nt,-2.3,nt,0.2

# Bioassay records as filed in PubChem.
